SMILES strings stand for the structures.

The test has as its system LOC_OS01G67340-cb003. Description: thermal shift delta Tm vs DMSO control; higher = stronger stabilization (binding). The settings on record: 12.5 µM; protein concentration 2 µM. A digest of the protocol:
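Purified, E. coli-expressed rice kinase domain constructs were tested by differential scanning fluorimetry in 96-well plates: 19.5 μl of 2 μM kinase in 100 mM potassium phosphate pH 7.5, 150 mM NaCl, 10% glycerol, 5 × SYPRO Orange, plus compound in DMSO. Fluorescence was read from 25°C to 95°C at 0.05°C/s. Melting temperatures came from Boltzmann fits, and the shift is the triplicate mean relative to protein with DMSO alone.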
Take `Oc1c2ccccc2c2c3c(cccc13)N=N2`: the “thermal shift delta Tm” value was 6.47 °C. On to `CSc1cccc(Nc2ncc3cc(-c4c(Cl)cccc4Cl)c(=O)n(C)c3n2)c1`, for which the “thermal shift delta Tm” value was 0.72 °C. On to `COc1cc(Nc2ncc(F)c(Nc3ccc4c(n3)NC(=O)C(C)(C)O4)n2)cc(OC)c1OC` [R406 (free base)], for which the “thermal shift delta Tm” value amounted to 1 °C.

On to `Cc1cn(-c2cc(NC(=O)c3ccc(C)c(Nc4nccc(-c5cnccn5)n4)c3)cc(C(F)(F)F)c2)cn1` [Radotinib], for which the “thermal shift delta Tm” value was found to be 0.48 °C. For the molecule `CN1CCN(Cc2ccc(-c3cnc4[nH]cc(-c5ccc6[nH]ccc6c5)c4c3)cc2)CC1`, the “thermal shift delta Tm” value came to 7.26 °C. As to `CONC(=O)c1ccccc1Nc1cc(Nc2cc(C)nn2C(C)C)ncc1Cl`, the “thermal shift delta Tm” value is 0.98 °C. On to `CNC(=O)c1cc(Oc2ccc(NC(=O)Nc3ccc(Cl)c(C(F)(F)F)c3)c(F)c2)ccn1` [Regorafenib (BAY 73-4506)], for which the “thermal shift delta Tm” value is -0.62 °C. As to `c1cc(-c2cnn3cc(-c4ccc(OCCN5CCCCC5)cc4)cnc23)ccn1` [Dorsomorphin 2HCl], the “thermal shift delta Tm” value came out at 6.09 °C. Take `CCCCCCCCCC(=O)CC(O)S(=O)(=O)O` (configuration not stated) [Sodium Houttuyfonate]: the “thermal shift delta Tm” value amounted to 0.28 °C.

Consider `CC(C)[C@H](CO)Nc1nc(Nc2cccc(Cl)c2)c2ncn(C(C)C)c2n1` [Purvalanol A], for which the “thermal shift delta Tm” value was 3.08 °C. As to `COc1ccc(Cl)c(Nc2nc3ccccc3nc2NS(=O)(=O)c2cccc(NC(=O)C(C)(C)N)c2)c1` [Pilaralisib (XL147)], the “thermal shift delta Tm” value is 2 °C. On to `CC(C)Oc1ccc(-c2nn([C@@H](C)c3oc4ccc(F)cc4c(=O)c3-c3cccc(F)c3)c3ncnc(N)c23)cc1F`, for which the “thermal shift delta Tm” value turned out to be 0.6 °C. In the case of `O=C(/C=C/c1ccc2ccccc2n1)c1ccncc1`, the “thermal shift delta Tm” value worked out at 0.62 °C. Consider `CC(C)(O)CC(=O)NCCn1ccc2ncnc(Nc3ccc(Oc4cccc(C(F)(F)F)c4)c(Cl)c3)c21`, for which the “thermal shift delta Tm” value was found to be 1.33 °C. Regarding `CCOC(=O)c1cnc2ccc(-c3cncc(NS(=O)(=O)c4ccccc4)c3)cn12`, the “thermal shift delta Tm” value was found to be 0.76 °C. The same measure for `N#Cc1c(NC(=O)c2cccc3ccccc23)sc2c1CCCC2` [JNK Inhibitor IX]: 0.34 °C. For `CN(C)Cc1cccc(N=C(c2ccccc2)c2c(O)[nH]c3cc(C(=O)N(C)C)ccc23)c1`, the “thermal shift delta Tm” value amounted to 0.8 °C. In the case of `O=c1c(-c2ccc(O)cc2)coc2cc(O)cc(O)c12` [Genistein], the “thermal shift delta Tm” value is -0.02 °C. Turning to `CCn1c2ccccc2c2cc(Nc3ccnc(NCCCN4CCOCC4)n3)ccc21`, the “thermal shift delta Tm” value stood at 0.51 °C. The same measure for `N#CC(=C(/N)Sc1ccccc1N)/C(C#N)=C(\N)Sc1ccccc1N`: 0.77 °C; for `CCN(CC)CCCC(C)Nc1nc(C)cc(Nc2ccc3nc(C)cc(N)c3c2)n1` (configuration not stated): 0.08 °C; for `c1cn2cc(-c3ccc4cn[nH]c4c3)nc(Nc3ccc(N4CCOCC4)cc3)c2n1` [Entospletinib (GS-9973)]: 2.82 °C.

Consider `C[C@H]1CNC(=O)c2cnn3ccc(nc23)N[C@H](C)c2cc(F)ccc2O1`, for which the “thermal shift delta Tm” value stood at 1.17 °C. Take `CC(C)c1cnn2c(NCc3ccccc3)cc(NCCCCCCN)nc12`: the “thermal shift delta Tm” value was -0.22 °C. Regarding `C=CC(=O)Nc1cccc(Nc2nc(Nc3ccc(NC4CN(CCF)C4)cc3OC)ncc2C(F)(F)F)c1`, the “thermal shift delta Tm” value was -0.31 °C. As to `CNC(=O)CN1CCC(Oc2cc3c(Nc4cccc(Cl)c4F)ncnc3cc2OC)CC1` [Sapitinib (AZD8931)], the “thermal shift delta Tm” value is -0.27 °C. As for `C=CC(=O)Nc1cccc(Nc2nc(Nc3ccc(N4CCN(C(C)=O)CC4)cc3OC)ncc2C(F)(F)F)c1` [Rociletinib (CO-1686, AVL-301)], the “thermal shift delta Tm” value came out at 0.52 °C. `O=C(c1ccc(/C=C/c2n[nH]c3ccccc23)cc1)N1CCNCC1`: the “thermal shift delta Tm” value turned out to be 4.9 °C.

For the molecule `Cc1ccc(NC(=O)c2ccc(CN3CCN(C)CC3)cc2)cc1Nc1nc(-c2cccnc2)cs1` [Masitinib (AB1010)], the “thermal shift delta Tm” value is -0.46 °C. `N#Cc1c(O)c2c(-c3ccc(-c4ccccc4O)cc3)csc2[nH]c1=O`: the “thermal shift delta Tm” value is 0.95 °C. Take `CN1CC[C@H](c2c(O)cc(O)c3c(=O)cc(-c4ccccc4Cl)oc23)[C@H](O)C1` [Flavopiridol (Alvocidib)]: the “thermal shift delta Tm” value is -0.01 °C.

For `Cc1cnc(Nc2ccc(OCCN3CCCC3)cc2)nc1Nc1cccc(S(=O)(=O)NC(C)(C)C)c1`, the “thermal shift delta Tm” value stood at 0.84 °C. The same measure for `C[C@@H](Oc1ccc2[nH]nc(/C=C/c3cnn(CCO)c3)c2c1)c1c(Cl)cncc1Cl`: 12.6 °C. `Nc1cccc(-c2cc3c(Oc4cccc(O)c4)ncnc3[nH]2)c1`: the “thermal shift delta Tm” value worked out at 0.65 °C.

Regarding `CN1CCC(COc2cnc(-c3cccc(Cn4nc(-c5cccc(C#N)c5)ccc4=O)c3)nc2)CC1`, the “thermal shift delta Tm” value was -0.02 °C. Consider `C[C@H](Nc1ncnc2nc[nH]c12)c1cc2cccc(Cl)c2c(=O)n1-c1ccccc1` [Duvelisib (IPI-145, INK1197)], for which the “thermal shift delta Tm” value came out at 0.06 °C. In the case of `CCCCNc1ncc(C(=O)NCc2ccc(-n3ccnc3)cc2)c(NC2CCC(O)CC2)n1` (configuration not stated) it was 10.2 °C.

Values taken from the supplement of paper PMC9694430.
